Values joined by “and” are separate entries in the source; they are usually repeats but may differ in a detail not shown here. Equal values may be shown once. In all, about 5,500 compounds went through this assay and about 2,000 (36%) were called active. Another 18% or so got no clear call; they are omitted. Rule as the data show it: active = normalized growth mostly below about 0.91 (no sharp cut-off); inconclusive = no clear call, values can overlap the other calls; inactive = mostly above about 0.92. Some of the results follow.
Assay: chemical genetic growth profiling, strain panel (AID 1159580);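 also: tested at 20 µM; growth read once vehicle control cultures reached saturation at 30 °C; 1 = growth at the plate median or of vehicle wells; lower values mean less growth of the strain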
Conditions: growth OD

Measured: normalized growth

NCCS
inactive: S. cerevisiae deletion strains, locus YJR075W, strain HOC1, hits give low values 1.01 | S. cerevisiae deletion strains, locus YKL009W, strain mrt4, hits give low values 0.998 | S. cerevisiae deletion strains, locus YKL068W, hits give low values 1 | S. cerevisiae deletion strains, locus YKL085W, strain MDH1 (second series), hits give low values 1.01 | S. cerevisiae deletion strains, locus YKL085W, strain MDH1, hits give low values 1.01 | S. cerevisiae deletion strains, locus YKL160W, strain elf1, hits give low values 0.986 | S. cerevisiae deletion strains, locus YKL190W, strain CNB1, hits give low values 1.01 | S. cerevisiae deletion strains, locus YKR001C, strain vps1, hits give low values 1.01 | S. cerevisiae deletion strains, locus YKR026C, strain gcn3, hits give low values 0.947 | S. cerevisiae deletion strains, locus YKR091W, strain srl3, hits give low values 0.991 | S. cerevisiae deletion strains, locus YLL001W, strain dnm1, hits give low values 1 | S. cerevisiae deletion strains, locus YLL026W, hits give low values 0.996 | S. cerevisiae deletion strains, locus YLL041C, strain sdh2, hits give low values 0.998 | S. cerevisiae deletion strains, locus YLR027C, strain aat2, hits give low values 0.984 | S. cerevisiae deletion strains, locus YLR039C, strain RIC1, hits give low values 1.05 | S. cerevisiae deletion strains, locus YLR058C, strain SHM2, hits give low values 1.02 | S. cerevisiae deletion strains, locus YLR102C, strain apc9, hits give low values 1.01 | S. cerevisiae deletion strains, locus YLR113W, strain HOG1, hits give low values 0.996 | S. cerevisiae deletion strains, locus YLR221C, strain rsa3, hits give low values 0.992 | S. cerevisiae deletion strains, locus YLR258W, strain gsy2, hits give low values 0.998 | S. cerevisiae deletion strains, locus YLR262C, strain YPT6 (second series), hits give low values 0.953 | S. cerevisiae deletion strains, locus YLR262C, strain YPT6, hits give low values 1.03 | S. cerevisiae deletion strains, locus YLR268W, strain sec22, hits give low values 1.01 | S. cerevisiae deletion strains, locus YLR320W, strain mms22, hits give low values 0.985 | S. cerevisiae deletion strains, locus YLR330W, strain CHS5, hits give low values 1.01 | S. cerevisiae deletion strains, locus YLR342W, strain FKS1 (second series), hits give low values 1.04 | S. cerevisiae deletion strains, locus YLR342W, strain FKS1, hits give low values 0.969 | S. cerevisiae deletion strains, locus YLR357W, strain rsc2, hits give low values 0.962 | S. cerevisiae deletion strains, locus YLR370C, strain arc18, hits give low values 0.989 | S. cerevisiae deletion strains, locus YLR371W, strain rom2, hits give low values 1.02 | S. cerevisiae deletion strains, locus YLR384C, strain iki3, hits give low values 0.999 | S. cerevisiae deletion strains, locus YLR418C, strain cdc73, hits give low values 1.03 | S. cerevisiae deletion strains, locus YML016C, strain PPZ1, hits give low values 1.02 | S. cerevisiae deletion strains, locus YML032C, strain rad52, hits give low values 1.02 | S. cerevisiae deletion strains, locus YML120C, strain ndi1, hits give low values 0.988 | S. cerevisiae deletion strains, locus YML124C, strain tub3, hits give low values 1.02 | S. cerevisiae deletion strains, locus YMR058W, strain fet3, hits give low values 0.985 | S. cerevisiae deletion strains, locus YMR078C, strain ctf18, hits give low values 1.01 | S. cerevisiae deletion strains, locus YMR125W, strain sto1, hits give low values 0.968 | S. cerevisiae deletion strains, locus YMR129W, hits give low values 1.01 | S. cerevisiae deletion strains, locus YMR205C, strain PFK2, hits give low values 0.983 | S. cerevisiae deletion strains, locus YMR223W, strain ubp8, hits give low values 1.01 | S. cerevisiae deletion strains, locus YMR231W, strain pep5, hits give low values 0.999 | S. cerevisiae deletion strains, locus YMR263W, strain SAP30, hits give low values 1.01 and 0.99 | S. cerevisiae deletion strains, locus YMR307W, strain GAS1, hits give low values 1.02 | S. cerevisiae deletion strains, locus YNL067W, strain RPL9B, hits give low values 1.01 | S. cerevisiae deletion strains, locus YNL071W, strain lat1, hits give low values 0.956 | S. cerevisiae deletion strains, locus YNL128W, strain TEP1, hits give low values 1.01 | S. cerevisiae deletion strains, locus YNL153C, strain GIM3, hits give low values 1.01 | S. cerevisiae deletion strains, locus YNL175C, strain NOP13, hits give low values 1 | S. cerevisiae deletion strains, locus YNL183C, strain NPR1, hits give low values 0.981 | S. cerevisiae deletion strains, locus YNL197C, strain WHI3, hits give low values 1.01 | S. cerevisiae deletion strains, locus YNL209W, strain ssb2, hits give low values 0.989 | S. cerevisiae deletion strains, locus YNL224C, strain SQS1, hits give low values 1 | S. cerevisiae deletion strains, locus YNL233W, strain BNI4, hits give low values 1.02 | S. cerevisiae deletion strains, locus YNL248C, strain rpa49, hits give low values 0.983 | S. cerevisiae deletion strains, locus YNL250W, strain rad50, hits give low values 1.02 | S. cerevisiae deletion strains, locus YNL271C, strain bni1, hits give low values 1.01 | S. cerevisiae deletion strains, locus YNL298W, strain CLA4, hits give low values 1.03 | S. cerevisiae deletion strains, locus YNL307C, strain MCK1, hits give low values 1.02 | S. cerevisiae deletion strains, locus YNL322C, strain KRE1 (second series), hits give low values 0.979 | S. cerevisiae deletion strains, locus YNL322C, strain KRE1, hits give low values 1.01 and 1.02 | S. cerevisiae deletion strains, locus YNR049C, strain mso1, hits give low values 0.972 | S. cerevisiae deletion strains, locus YNR052C, strain pop2, hits give low values 1.01 | S. cerevisiae deletion strains, locus YOL006C, strain TOP1, hits give low values 1.04 | S. cerevisiae deletion strains, locus YOL012C, strain htz1 1.32 | S. cerevisiae deletion strains, locus YOL147C, strain pex11, hits give low values 1.02 | S. cerevisiae deletion strains, locus YOR001W, strain rrp6, hits give low values 0.992 | S. cerevisiae deletion strains, locus YOR061W, strain CKA2, hits give low values 1.02 | S. cerevisiae deletion strains, locus YOR069W, strain VPS5, hits give low values 1.01 | S. cerevisiae deletion strains, locus YOR070C, strain gyp1, hits give low values 0.982 | S. cerevisiae deletion strains, locus YOR080W, strain dia2, hits give low values 0.984 | S. cerevisiae deletion strains, locus YOR083W, strain WHI5 (second series), hits give low values 1.02 | S. cerevisiae deletion strains, locus YOR083W, strain WHI5, hits give low values 0.983 | S. cerevisiae deletion strains, locus YOR106W, strain vam3, hits give low values 0.969 | S. cerevisiae deletion strains, locus YOR136W, strain idh2, hits give low values 1.02 | S. cerevisiae deletion strains, locus YOR144C, strain elg1, hits give low values 1.02 | S. cerevisiae deletion strains, locus YOR184W, strain ser1, hits give low values 0.999 | S. cerevisiae deletion strains, locus YOR231W, strain MKK1, hits give low values 1.02 | S. cerevisiae deletion strains, locus YOR265W, strain rbl2, hits give low values 0.997 | S. cerevisiae deletion strains, locus YOR270C, strain vph1, hits give low values 0.995 | S. cerevisiae deletion strains, locus YOR290C, strain snf2, hits give low values 0.982 | S. cerevisiae deletion strains, locus YOR316C, strain cot1, hits give low values 1.02 | S. cerevisiae deletion strains, locus YPL051W, strain arl3, hits give low values 1 | S. cerevisiae deletion strains, locus YPL055C, strain LGE1, hits give low values 1.01 | S. cerevisiae deletion strains, locus YPL078C, strain atp4, hits give low values 0.988 | S. cerevisiae deletion strains, locus YPL106C, strain sse1, hits give low values 0.957 | S. cerevisiae deletion strains, locus YPL240C, strain hsp82, hits give low values 0.992 | S. cerevisiae deletion strains, locus YPL241C, strain CIN2, hits give low values 1.01 and 1 | S. cerevisiae deletion strains, locus YPL256C, strain CLN2, hits give low values 1.08 | S. cerevisiae deletion strains, locus YPR119W, strain clb2, hits give low values 1.01 | S. cerevisiae deletion strains, locus YPR141C, strain kar3, hits give low values 1.03 | S. cerevisiae deletion strains, locus YPR163C, strain tif3, hits give low values 1.02 | S. cerevisiae deletion strains, locus YPR167C, strain met16, hits give low values 1.01 | S. cerevisiae deletion strains, strain wtn01, hits give low values 1.09 | S. cerevisiae strains, strain wild type, hits give low values 1

From PubChem BioAssay AID1159580 (chemical genetic matrix, 2015)
